Here are results for 40 sequences from the supplement of paper PMC6555819.

The test concerns PPARg:RXRa DBDmut IVT, anti-RXR (DBD mutation: RXRa K156A/R161A, NR concentration 270 nM, RXRa partner concentration 90 nM). Put plainly: PBM binding z-score (relative to random genomic background probes); higher = stronger binding; sequences stand for … in GC…GCGATTGACAGCGTAGAATGAAGG
The method, boiled down: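 Regression normalization was applied to scanned fluorescence from custom Agilent 4×180K protein-binding microarrays. Before scanning, arrays were incubated 1 h with ligand-free nuclear receptor dimers, and binding was detected with antibodies against each partner (one per run). Binding z-scores use the random background probes as reference.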
For AGAACGAGGGCACGCTGAGTTCATAGCAGAGTAG, the PBM binding z-score turned out to be 3.84.
With GATACAGGGTCAGCTAGAGGACAGAGTATGGAAA the figure was 1.12.
The figure for AGTCAAAGTTCATCTAGGTAACGTAGGATATGCT is 1.16; for GGAACGAGGACAAGTTGATAGCAGAGTTTGATGG it is 0.934.
With GCTGCTAGGTCTGGTTGGTCAGCTAACGGGTACG the figure was -0.0168; with AGAATGAGGTAATACGTAGATCAGGGAAGAAAGT, 3.49; with AGAACGAGGGCACGCTGAGTTGATGGCAGAGTAG, 4.26.
With TCACGGAGGACACGAAAGGTCAGAGCTCGACATC, the PBM binding z-score was 1.84.
With TCTTGTAGATAAGCAGGTTAAGAAAGCTGGCCAA the figure was 1.32.
For the sequence CCTAGTTGGTCAGGAGGTTACACACCGGATATGA, the PBM binding z-score came out at 0.814.
The figure for TCTGCTAGGTCAGTTGGTCAGCCAACGAGCTGCC is 2.34; for CATCCAAGGTCAGAGAGGTCAGTGAATGCCGAGT it is 2.91.
With TCAAGCAGGCCAGAGGGTCACTCAAGAGGTACGG the figure was 1.38; with AATACAGGGTCACTAGGCGAGAGTAGGTACGAAT, 3.92; with CCTACTTGGTCAGGAGGTCACACACCGGATATGA, 1.61.
With GGAACGAGGGCAAAGATGATAGCATCTGTCGACG, the PBM binding z-score came to 3.87.
With CCTACAGGGCCACGAAAGGTCATTGATTCAGTGA the figure was 0.816; with TTACCAAGGTGTAGGTCGTTGATCCCTCTGTAGA, -0.191.
With CGAACTACGTCAGAACAGGACAGTGAAGGATGAT the figure was -0.549.
As to CCTACTGGGCCACGGAAGGTCATTGATTCAGTGA, the PBM binding z-score turned out to be 4.56.
With CCTAGTTGGTCAAGAGGTCACACACCGGATATGA the figure was 2.07; with TCTTGTAGATTAACAGGAGGTTAAGAAAGATCGA, 1.1; with CGTCCAAGGTCAAAGGTCGGTGAAGAGATGACGG, 3.9.
With GCTGCTAGGTCAGATTGGTCAGCTAACGGGTACG the figure was 2.72.
The figure for TCTAGTAGATCAACAGGAGGTTAAGAAAGATCGA is 1.67; for ACTATTAGTTGACTTAGGCCAACCGATACGACGC it is 0.581.
Turning to TATACAGGGTCATAGGCCAGAGTACGAATGTCGA, the PBM binding z-score came out at 2.32.
For the sequence GCTCGGATGACAAGGTCAGAGCTTTGTCCGTAGA, the PBM binding z-score was 0.0806.
The figure for CGTCCAAGGTCAATGCTAGGTCGGTGAAAGCATT is 3.27; for TCTATTAGTTGACTAGGGCAACCGAAACAGCGGA it is 3.04; for TTGCCAAGGTGAAGGTCGTTGATCCCTCTGTAGA it is 1.25.
For TCTCGGAGGACACGATGGTCAGAGCTTTCCAGAG, the PBM binding z-score is 1.01.
With TCTATTAGTTGATTAGGGCAACTGAAACAGCGGA the figure was 2.22; with TCTTGTAGATGAAAGGTTAAGAAAGCCGAAGCCT, 2.04; with TCAGACATGTGAAGGTAACTCAGGTACGCAGTCG, 1.82.
ATATGTAGGTTAATGGTCATTCAGGTTGGTTCGC yielded a PBM binding z-score of 7.35.
ACTATTAGTTGAGACAAGGGCAACCGATAGGTTG displayed a PBM binding z-score of -0.102.
The figure for GCTGCTAGGTCCACTGATGGTCAGCTAAAGCTCG is 0.0704; for TTACCAAGGTGAAGGTCCTTGATCCCTCTGTAGA it is 1.64; for CAAACTAGGTCACGAAAGGTCAATGTCGAATGAC it is 8.46.
